Test results published in PubChem BioAssay AID504582 (Broad Institute, 2011).
The campaign covered roughly 340,000 compounds. About 2,300 (0.68%) were called active. Rule as the data show it: active = growth rescue above about 28% (passing the limit was not always enough); inconclusive = no clear call, values can overlap the other calls. Many of the other results were omitted from the sample, so actives are more common in it than they were.

Test: rescue of yeast from PfHsp40 toxicity, primary screen, S. cerevisiae, ATP luminescence (AID 504582);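 also: yeast W303a lacking pdr1 and pdr3 grown in galactose medium; growth measured after three days at 30 °C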
Conditions: S. cerevisiae expressing PfHsp40, growth rescue, at 12.5 µM, active compounds read high
For `Cc1c(C(=O)N2CCCC2)c(S(=O)(=O)NCC(C)c2ccccc2)c(C)n1C` (stereo not drawn), the growth rescue was -0.332% (inactive).
In the case of `CCCC1CCC(=NNC(=S)NCCc2ccccc2)CC1` (stereo not drawn), the growth rescue is reported as 1.29% (inactive).
With `COC(=O)/C=C\C(=O)Nc1cccc([N+](=O)[O-])c1` the growth rescue was 233% (active).
In the case of `COc1ccc(NCCc2ccccn2)cc1`, the growth rescue is reported as -0.895% (inactive).
In the case of `Cc1onc(-c2c(Cl)cccc2Cl)c1C(=O)NNC(=O)c1c(-c2c(Cl)cccc2Cl)noc1C`, the growth rescue is reported as -0.106% (inactive).
With `Cc1nn(Cc2ccccc2Cl)c(C)c1NC(=O)Cn1nc([N+](=O)[O-])c(Cl)c1C` the growth rescue was -0.0385% (inactive).
In the case of `COc1cccc(C(O)c2nc3ccccc3n2C)c1` (stereo not drawn), the growth rescue is reported as -0.645% (inactive).
In the case of `COc1ccc(CCNc2nc(C)cc(C)n2)cc1OC`, the growth rescue is reported as 0.933% (inactive).
For `CCCCC(C(=O)NC(C)(C)C)N(Cc1ccccc1)C(=O)c1snc(C(N)=O)c1N` (stereo not drawn), the growth rescue was 59.5% (active).
In the case of `CC(=O)c1ccc(NC(=O)c2ccc(-n3cncn3)c([N+](=O)[O-])c2)cc1`, the growth rescue is reported as 0.873% (inactive).
For `Cc1ccc(OCC(O)CN2CCN(CC(O)COc3ccc(C)cc3Cl)CC2)c(Cl)c1` (stereo not drawn), the growth rescue was 65.8% (active).
In the case of `Cc1ccc(NN=Nc2nc3c([nH]2)c(=O)n(C)c(=O)n3C)cc1`, the growth rescue is reported as -0.566% (inactive).
In the case of `COC(=O)Cc1ccc(NC(=S)NCc2ccco2)cc1`, the growth rescue is reported as -0.043% (inactive).
With `O=C(COc1ccccc1F)Nc1nc(-c2ccccn2)cs1` the growth rescue was 398% (active).
In the case of `Cc1cc(N=Nc2ccc3ccccc3c2)ccc1O`, the growth rescue is reported as 91.3% (active).
With `CCCCn1c(SCC(=O)N2CCOCC2)nc2c1c(=O)n(C)c(=O)n2C` the growth rescue was -0.611% (inactive).
For `Cc1ccc(/C=N/NC(=O)C2=NNC(c3ccccc3)(c3ccccc3)C2)c(O)c1`, the growth rescue was -0.682% (inactive).
In the case of `O=C(NN=Cc1ccccc1O)NN=Cc1ccccc1O`, the growth rescue is reported as -0.914% (inactive).
For `COc1cc(C(=O)NC2CCN(C)CC2)ccc1Nc1ncc2c(n1)N(C1CCC(O)CC1)CCC(=O)N2C` (stereo not drawn), the growth rescue was 44.4% (active).
In the case of `CC1=CC(C)(C)N(C(=O)CSc2nnc(-c3ccccc3)o2)c2ccc(C)cc21`, the growth rescue is reported as 81.1% (active).
With `COc1cc(C(=O)NCc2ccncc2)cc(Br)c1OCc1ccccc1` the growth rescue was 1.27% (inactive).
For `CSc1ccc(CNCCN2CCOCC2)cc1`, the growth rescue was -0.373% (inactive).
In the case of `Cc1ccc2[nH]c(=O)c(CN(CCCN(C)C)C(=O)Nc3cccc(Cl)c3)cc2c1`, the growth rescue is reported as -0.771% (inactive).
For `O=C(NCCCCO)C(F)(F)C(F)(F)C(F)(F)C(=O)NCCCCO`, the growth rescue was -1.94% (inactive).
In the case of `Cc1ccc2c(c1)C(c1ccccc1)N(C(=O)c1ccc(F)cc1)CC(=O)N2` (stereo not drawn), the growth rescue is reported as 0.27% (inactive).
For `COc1ccc(C(=O)Nc2cc(C)c(NC(=O)c3ccccc3OC)cn2)cc1`, the growth rescue was 1.75% (inactive).
For `CCCS(=O)(=O)N1CCN=C1SCc1cccc(F)c1`, the growth rescue was 0.879% (inactive).
In the case of `Cc1cc(C(=O)NCCc2ccc(Cl)cc2)n(-c2ccccc2)n1`, the growth rescue is reported as 0.0165% (inactive).
With `O=S(=O)(c1cccc2nonc12)N1CCN(c2cccc(Cl)c2)CC1` the growth rescue was 1.52% (inactive).
With `Cn1cc(Cl)c(C(=O)NNC(=S)Nc2cccc(Cl)c2)n1` the growth rescue was -0.14% (inactive).
With `Cc1ccc2[nH]c(C)c(CCNC(=O)NC3CCCCC3)c2c1` the growth rescue was -0.354% (inactive).
With `c1ccc(C(=NNc2nc3ccccc3s2)c2ccccn2)cc1` the growth rescue was 223% (active).
With `Cc1ccsc1/C=N/n1c(=S)[nH]nc(C)c1=O` the growth rescue was -0.774% (inactive).
In the case of `S=C(NCCCc1ccccc1)Nc1ccc(Br)cc1`, the growth rescue is reported as 263% (active).
With `COCCNc1nc(-n2nc(C)cc2C)nc2sc3c(c12)CCCC3` the growth rescue was 111% (active).
For `CCN(/N=C/c1ccc(N(C)C)cc1)c1nc2ccccc2[nH]1`, the growth rescue was 0.687% (inactive).
For `CCN(CC)C(=O)C1CCC(C)(C(=O)O)C1(C)C` (stereo not drawn), the growth rescue was 1.46% (inactive).
In the case of `Cc1cc(C(=O)CC#N)c(C)n1CC(F)(F)F`, the growth rescue is reported as 0.147% (inactive).
For `CN(C)CCCn1c(SCCN2C(=O)c3ccccc3C2=O)nc2ccccc2c1=O`, the growth rescue was -0.077% (inactive).
With `CCOc1ccc(S(=O)(=O)n2ccnc2)c2ccccc12` the growth rescue was -0.0665% (inactive).
In the case of `COc1ccc(OCC(O)CNC(=O)Nc2ccc(Cl)cc2)cc1` (stereo not drawn), the growth rescue is reported as -1.02% (inactive).
In the case of `O=C(CSC1CC(=O)N(CCc2ccccc2)C1=O)Nc1ccc(Cl)cc1` (stereo not drawn), the growth rescue is reported as 0.11% (inactive).
In the case of `CCN(CC)S(=O)(=O)c1ccc(CNC(=O)CN2C(=O)NC3(CCc4ccccc43)C2=O)cc1` (stereo not drawn), the growth rescue is reported as 0.805% (inactive).
For `Cc1cccc(NC(=O)Nc2cccc(Oc3c(F)c(F)c(F)c(F)c3F)c2)c1`, the growth rescue was -0.315% (inactive).
In the case of `Cc1ccc(S(=O)(=O)N2CCOCC2)cc1C(=O)Nc1ccccc1N1CCCC1`, the growth rescue is reported as 0.57% (inactive).
With `COc1ccc(/C=C(\C#N)c2c[nH]c3ccccc23)cc1` the growth rescue was 509% (active).
For `COc1cc(C)ccc1OCC(=O)OCC(=O)c1ccc[nH]1`, the growth rescue was 62.4% (active).
With `CCn1cnc2scc(-c3ccc(C)c(C)c3)c2c1=O` the growth rescue was 1.65% (inactive).
In the case of `O=S(=O)(Cc1ccccc1)c1nc2ccccc2n1Cc1ccccn1`, the growth rescue is reported as -1.91% (inactive).
For `O=C(Nc1ccc2ccccc2c1)/C(=C\c1ccc2c(c1)OCO2)NC(=O)c1ccco1`, the growth rescue was 0.409% (inactive).
For `Cc1cc(Nc2cccc(C)c2C)n2ncnc2n1`, the growth rescue was -0.558% (inactive).
With `O=C(CSc1ccccn1)N1CCN(S(=O)(=O)c2ccc(Cl)cc2)CC1` the growth rescue was -0.63% (inactive).
In the case of `O=C(NCCc1ccccc1)Oc1ccc(Cl)cc1`, the growth rescue is reported as -0.082% (inactive).
In the case of `Cc1c(NC(=O)CSc2cccc3cccnc23)c(=O)n(-c2ccccc2)n1C`, the growth rescue is reported as 5.35% (inactive).
In the case of `COc1ccc(C2Nc3ccccc3C(=O)N2c2ccc(Cl)cc2)cc1Cn1cc([N+](=O)[O-])cn1` (stereo not drawn), the growth rescue is reported as 0.089% (inactive).
With `Cc1ccc2c(c1)C(c1ccccc1)N(C(=O)c1ccc(S(=O)(=O)N3CCOCC3)cc1)CC(=O)N2` (stereo not drawn) the growth rescue was 72.7% (active).
With `COc1ccc(OCc2ccc(-c3nc4ccccc4c(=O)n3N)o2)cc1` the growth rescue was 0.704% (inactive).
In the case of `Cc1ccc(NC(=O)CN(C)C(=O)COC(=O)C(C)(C)Oc2ccc(Cl)cc2)cc1`, the growth rescue is reported as -0.952% (inactive).
For `O=C(O)CN1c2cccc3cccc(c23)S1(=O)=O`, the growth rescue was 0.021% (inactive).
For `CCCCNc1c(-c2cccc(Sc3ccc(OC)cc3)c2)nc2ccccn12`, the growth rescue was 310% (active).
For `C=CCNc1nc(Nc2ccc(Cl)cc2)nc(OC)n1`, the growth rescue was 0.232% (inactive).
With `O=C(NCCCN1CCOCC1)c1cc(-c2cccc(O)c2)on1` the growth rescue was 44.1% (active).
For `CC(=NCc1ccc2c(c1)OCO2)c1c(O)[nH]c(=O)[nH]c1=O`, the growth rescue was -0.437% (inactive).
With `CCCCn1nc(C(=O)Nc2cccc(C(=O)NC3CC3)c2)c2ccccc2c1=O` the growth rescue was 1.46% (inactive).
With `Nc1ccc(C(=O)Nc2ccccc2N)cc1` the growth rescue was 0.192% (inactive).
In the case of `Cc1cccc(CCNS(=O)(=O)c2ccc(S(=O)(=O)NC3CCCC3)cc2)c1`, the growth rescue is reported as 0.473% (inactive).
In the case of `CCn1c(/C=C/Nc2ccccc2)[n+](CC)c2ccc(C(=O)OCC(F)(F)F)cc21`, the growth rescue is reported as -1.14% (inactive).
With `Cc1no[n+]([O-])c1COc1ccccc1/C=C1\NC(=S)NC1=O` the growth rescue was 0.211% (inactive).
With `O=C1Nc2cc(Cl)c(Cl)cc2N(O)N1c1cc(Cl)cc(Cl)c1` the growth rescue was 7.24% (inactive).
In the case of `CCCNC(=O)CCc1c(C)nc2c(c(C)nn2-c2ccc(C)cc2)c1C`, the growth rescue is reported as 1.12% (inactive).
In the case of `COc1ccccc1OCC(=O)Nc1c2c(nn1-c1ccc(F)cc1)CS(=O)(=O)C2`, the growth rescue is reported as 3.47% (inactive).
With `COC(=O)c1c(C)c(C)nc(N)c1C#N` the growth rescue was 0.0365% (inactive).
With `Cc1c(C(=O)Nc2ccccn2)oc2ccc(Br)cc12` the growth rescue was -0.794% (inactive).
With `COC(=O)[C@@H]1C[C@@]2(O)[C@@H](O)[C@@H](O)[C@@H](O)C[C@H]2N1Cc1ccc(C)s1` the growth rescue was -0.441% (inactive).
For `O=C(/C=N/O)Nc1ccccc1`, the growth rescue was -1.81% (inactive).
With `COc1ccc(-c2cc(C(=O)NCCCN3CCOCC3)no2)cc1` the growth rescue was 0.263% (inactive).
With `O=c1c2ccccc2ccc2ccc(P(=O)(O)O)cc12` the growth rescue was -0.021% (inactive).
With `O=S(=O)(NCCCc1ccccc1)c1ccc(Br)cc1` the growth rescue was 7.99% (inactive).
With `COc1ccc(CNC(=O)COC(=O)C2=Cc3ccccc3OC2)cc1` the growth rescue was 0.075% (inactive).
With `CC(=NCc1ccco1)c1c(C(F)(F)F)[nH]n(-c2nc3ccccc3s2)c1=O` the growth rescue was -0.486% (inactive).
For `COc1ccc(NS(=O)(=O)c2cc(NC(=O)c3ccc(S(=O)(=O)N(C)C)cc3)ccc2N2CCOCC2)cc1`, the growth rescue was 0.23% (inactive).
In the case of `COc1cc(C)c(C)cc1S(=O)(=O)N1CCCc2ccccc21`, the growth rescue is reported as -0.881% (inactive).
With `COc1ccc(C(CNC(=O)c2ccc(NS(=O)(=O)c3ccc(F)c(C)c3)cc2)N(C)C)cc1` (stereo not drawn) the growth rescue was -1.73% (inactive).
For `O=C(COc1ccccc1[N+](=O)[O-])N/N=C/c1ccc[nH]1`, the growth rescue was -1% (inactive).
In the case of `CCC(C(=O)OC)n1cnc2scc(-c3ccc(C)cc3)c2c1=O` (stereo not drawn), the growth rescue is reported as 49.2% (active).
With `O=C(COC(=O)c1ccc(Br)o1)NC12CC3CC(CC(C3)C1)C2` the growth rescue was 4.21% (inactive).
With `COc1ccc(-n2cnc3cc(C(=O)NC4CCCC4)ccc32)cc1` the growth rescue was 3.16% (inactive).
With `O=c1c(/C=N/O)coc2ccc(Cl)cc12` the growth rescue was 412% (active).
With `CCc1ccc(OCC(=O)OCC(=O)c2c(N)n(C)c(=O)n(C)c2=O)cc1` the growth rescue was 1.51% (inactive).
For `O=C(CN1CCCC1)Nc1sc2c(c1C(=O)Nc1ccccc1)CCCC2`, the growth rescue was 0.179% (inactive).
For `Cc1ccoc1C(=O)Nc1cccc(Oc2ccccc2)c1`, the growth rescue was 372% (active).
With `COc1ccc2c(c1)OC(O)(C(F)(F)C(F)F)CC2=O` (stereo not drawn) the growth rescue was 0.213% (inactive).
For `CC1CCCC(NC(=O)c2cc(S(=O)(=O)N3CCCCC3)ccc2Cl)C1C` (stereo not drawn), the growth rescue was 2.29% (inactive).
